# Results taken from PubChem BioAssay AID1259421 (Broad Institute, 2018).
# Values joined by “and” are separate entries in the source; they are usually repeats but may differ in a detail not shown here. Equal entries are not always repeated. The campaign covered roughly 6,400 compounds. About 610 (9.5%) were called active. Rule as the data show it: active = activity change below about -70%; inconclusive = no clear call, values can overlap the other calls; inactive = above that. The full list was thinned out, with actives kept by preference. More than one record can exist for a structure, and the calls need not agree. Where a SMILES comes first, the peptide text is derived from it. The star is where a group is joined. PhAc = O=C(Cc1ccccc1)*
# Assay: T. gondii ME49Luc in HeLa cells, luciferase assay, 72 h, no IFN-y (AID 1259421)
# Details: stronger effect = lower value, concentration not given here
row,Compound,"activity change, negative = inhibition"
1,C[C@@]1(c2nc3c(C(N)=O)cccc3[nH]2)CCCN1,0.526% (inactive)
2,CC1=C(C(=O)O)N2C(=O)[C@@H](NC(=O)C(N)c3ccc(O)cc3)[C@H]2SC1 (stereo not given in full),4.06% (inactive)
3,COc1cc2nccc(Oc3ccc(NC(=O)NC4CC4)c(Cl)c3)c2cc1C(N)=O,6.94% (inactive) and -7.61% (inactive)
4,CC[C@@]1(O)C(=O)OCc2c1cc1n(c2=O)Cc2c-1nc1cc(F)c(C)c3c1c2[C@@H](N)CC3,-89.9% (active)
5,C/C=C/C/C=C/CCC(=O)[C@H]1O[C@H]1C(N)=O,20.9% (inactive)
6,Cc1ccc([N+](=O)[O-])cc1S(=O)(=O)N(C)/N=C/c1cnc2ccc(Br)cn12,-80.3% (active)
7,COc1cc(O)c(C)c(O)c1,11% (inactive)
8,O=C(CCCCCCC(=O)Nc1ccccc1)NO,-84% (active) and -91.4% (active) and -89.3% (active)
9,Cc1nc(NC(=O)N2CCC[C@H]2C(N)=O)sc1-c1ccnc(C(C)(C)C(F)(F)F)c1,-3.31% (inactive)
10,COc1ccc(Nc2ccn(-c3ccccc3)n2)cc1,404% (inactive)
11,Fc1ccc(-n2cc(CCCCN3CCC4(CC3)OCc3ccccc34)c3ccccc32)cc1,-77.2% (active)
12,COc1cc(NC(=O)Nc2cccc(CNC(=O)O[C@H]3CCOC3)c2)ccc1-c1cnco1,-79.3% (active)
13,CCCC(CCC)C(=O)OC1C[C@H]2CC[C@@H](C1)[N+]2(C)C (stereo not given in full),9.62% (inactive)
14,CNC(=O)c1cccc(NCC(=O)NCCc2ccc(OC)c(OC)c2)c1,16.5% (inactive)
15,CCC1(C)OC(=O)N(C)C1=O (stereo not given),-5.39% (inactive)
16,NCCCCCc1cnc[nH]1,11% (inactive)
17,CO[C@@H]1[C@H](O)[C@@H](CO)O[C@H]1n1cnc2c(NC3CCCCC3)ncnc21,2.27% (inactive)
18,Nc1cccc2c(=O)[nH][nH]c(=O)c12,7.31% (inactive)
19,CCCSc1nc(N[C@@H]2C[C@@H]2c2ccc(F)c(F)c2)c2nnn([C@@H]3C[C@H](OCCO)[C@H](O)[C@H]3O)c2n1,5.35% (inactive)
20,CCCC(=O)Nc1cccc(NC(=O)c2ccccc2Br)c1,17.4% (inactive)
21,CC(C)c1ccc2c(c1)C(N1CCN(CCO)CC1)Cc1ccc(F)cc1S2 (stereo not given),-37.4% (inactive)
22,OC(CCl)CN1CC[N+]2(CC1)CC[N+]1(CCN(CC(O)CCl)CC1)CC2 (stereo not given),9.78% (inactive)
23,COc1ccc2c(c1OC)C(=O)OC2[C@H]1c2c(cc3c(c2OC)OCO3)CCN1C (stereo not given in full),10.4% (inactive)
24,O=c1oc2cc(O)ccc2c2oc3cc(O)ccc3c12,13.4% (inactive)
25,Cc1ccc(C(=O)Nc2ccc(CN3CCN(C)CC3)c(C(F)(F)F)c2)cc1C#Cc1cnc2cccnn12,-83% (active)
26,CC1=C(SCCO)C(=O)c2ccccc2C1=O,29.8% (inactive)
27,COc1ccc(F)c(F)c1C(=O)c1cnc(NC2CCN(S(C)(=O)=O)CC2)nc1N,-87.7% (active)

row,Compound,"activity change, negative = inhibition"
1,CN(C)CCC1(c2ccc(Cl)cc2)Cc2ccccc2C(=O)O1 (stereo not given),24.4% (inactive) and 4.82% (inactive)
2,O=C(O)Cc1csc(-c2ccc(Cl)cc2)n1,15.8% (inactive)
3,COc1cc2c(Nc3ccc(NC(=O)c4ccccc4)cc3)ncnc2cc1OCCCN1CCOCC1,-50.7% (inactive) and -23.3% (inactive)
4,CN1CCN(c2ccc3nc(-c4ccc5nc(-c6ccc(O)cc6)[nH]c5c4)[nH]c3c2)CC1,-23.1% (inactive)
5,O=S(=O)(O)c1ccc(O)cc1,0.395% (inactive)
6,COc1ccc2c(OCc3nnc4ccc(-c5ccccc5)nn34)ccnc2c1,4.78% (inactive)
7,CC(=O)OCC(=O)[C@@]1(O)[C@@H](C)CC2C3CCC4=CC(=O)C=C[C@]4(C)[C@@]3(F)[C@@H](O)C[C@@]21C (stereo not given in full),-12.5% (inactive)
8,Clc1ccc(C(Cn2ccnc2)OCc2ccsc2Cl)c(Cl)c1 (stereo not given),-28.7% (inactive) and -2.79% (inactive)
9,CC(C)CCOC(=O)c1ccc(N(C)C)cc1,67.6% (inactive)
10,C/C(=N\NC(=O)[C@@H]1C(=O)NC[C@H]1c1ccccc1)c1cccc(Br)c1,1.33% (inactive)
11,CCCCCCCCCCCCCCCCCCCCCC(=O)Nc1ccn([C@@H]2O[C@H](CO)[C@@H](O)[C@@H]2O)c(=O)n1,8.14% (inactive)
12,Nc1cc2ncnc(Nc3cccc(Br)c3)c2cc1N,4.16% (inactive)
13,c1ccc(COCCCc2cnc[nH]2)cc1,-41.7% (inactive) and 17.9% (inactive)
14,CC(CSC(=O)c1ccccc1)C(=O)N1C[C@@H](Sc2ccccc2)C[C@H]1C(=O)O (stereo not given in full),5.4% (inactive)
15,O=C(/C=C/c1ccccc1)NC(NC(=S)Nc1ccc(Cl)cc1)C(Cl)(Cl)Cl (stereo not given),-82.6% (active)
16,C#CCN(C)CCCOc1ccc(Cl)cc1Cl,20.2% (inactive) and 29.2% (inactive)
17,CCC(C)C(=O)OC1CC(C)C=C2C=CC(C)C(CCC(O)CC(O)CC(=O)O)C21 (stereo not given),7.4% (inactive)
18,CCNC(=O)CCC(N)C(=O)O (stereo not given),15.2% (inactive)
19,CCOc1cc2ncc(C#N)c(Nc3ccc(OCc4ccccn4)c(Cl)c3)c2cc1NC(=O)/C=C/CN(C)C,-78.7% (active)
20,C[C@]12CCC3c4ccc(OC(=O)c5ccccc5)cc4CCC3C1CCC2=O (stereo not given in full),-55.9% (inactive)
21,O=C1Nc2ccc(Br)cc2/C1=C/c1cc2c([nH]1)CCCC2,13.6% (inactive)
22,CC(C)(C)N1CCC(c2ccccc2)(c2ccccc2)CC1,14.2% (inactive)
23,C=C1C(=O)[C@]23[C@H](O)[C@H]1CC[C@@H]2[C@@]12CO[C@]3(O)C[C@@H]1C(C)(C)CC[C@@H]2O,-77.5% (active) and 3.05% (inactive)
24,CC(=O)N[C@@H](CSC/C=C(\C)CC/C=C(\C)CCC=C(C)C)C(=O)O,7.49% (inactive)
25,CC(COc1ccccc1)NC(C)[C@H](O)c1ccc(O)cc1 (stereo not given in full),7.25% (inactive) and 9.37% (inactive)
26,CN(Cc1ccccc1)C(=O)C(Cc1ccc2ccccc2c1)NC(=O)C1CCCN1C(=O)Nc1ccccc1[N+](=O)[O-] (stereo not given),0.794% (inactive)
27,CN(C)Cc1c(C(=O)NCCOc2ccc(C(=O)NO)cc2)oc2ccccc12,-78.9% (active)

row,Compound,"activity change, negative = inhibition"
1,COc1ccc(CCO[C@@H]2CCCC[C@H]2N2CC[C@@H](O)C2)cc1OC,23% (inactive)
2,CC(=O)OC[C@H]1O[C@@](COC(C)=O)(O[C@H]2O[C@H](COC(C)=O)[C@@H](OC(C)=O)[C@H](OC(C)=O)[C@H]2OC(C)=O)[C@@H](OC(C)=O)[C@@H]1OC(C)=O,4.98% (inactive)
3,CCOC(=O)/C(=N/O)c1csc(N)n1,7.65% (inactive)
4,CCCCC(=O)O[C@]1(C(=O)CO)[C@@H](C)CC2C3CCC4=CC(=O)C=C[C@]4(C)[C@@]3(F)C(O)C[C@@]21C (stereo not given in full),1.05% (inactive)
5,Cc1cc(F)c(Nc2ncnc3cc(OCc4ccccc4)ccc23)cc1O,-65.2% (inactive) and -70.4% (active)
6,NC(Cc1ccc(F)cc1)C(=O)O (stereo not given),2.32% (inactive)
7,O=C(/C=C/c1ccc(O)c(O)c1)O[C@@H]1C[C@](OC(=O)/C=C/c2ccc(O)c(O)c2)(C(=O)O)C[C@@H](O)[C@H]1O,2.12% (inactive)
8,O=C(Nc1cccnn1)N1CCC(=Cc2cccc(Oc3ccc(C(F)(F)F)cn3)c2)CC1,-18.9% (inactive)
9,CNC(=O)c1cc(Oc2ccc(NC(=O)Nc3ccc(Cl)c(C(F)(F)F)c3)cc2)ccn1,-70.5% (active) and -84.5% (active)
10,CN(C)/N=N/c1nc[nH]c1C(N)=O,-84.8% (active) and -88.3% (active) and -94.9% (active)
11,CC(=O)N[C@@H](Cc1ccccc1)C(=O)O,16.5% (inactive)
12,CCCCCCCC/C=C/CCCCCCCC(=O)NCCO,-10.5% (inactive)
13,COC(=O)C[C@H]1C(C)(C)C(=O)[C@@H]2CC3C4=CC(=O)O[C@@H](c5ccoc5)[C@]4(C)CCC3[C@@]1(C)C2=O (stereo not given in full),6.27% (inactive)
14,CCOc1ccc(N=C(C)Nc2ccc(OCC)cc2)cc1,3.11% (inactive)
15,CCCS(=O)c1ccc2nc(NC(=O)OC)[nH]c2c1 (stereo not given),18.9% (inactive)
16,CCOC(=O)CNC(=O)[C@@H]1CCCN1C(=O)Cc1ccccc1 (PhAc-Pro-Gly-OEt),13.8% (inactive)
17,O=C(c1ccc(C(=O)N2CCC(N3CCCC3)CC2)c(Nc2ccccc2)c1)N1CCC(N2CCCC2)CC1,-4.76% (inactive)
18,COC(=O)Nc1nc2ccc(C(=O)c3ccc(F)cc3)cc2[nH]1,-64.8% (inactive)
19,C[C@@H]1O[C@@H](O[C@@H]2[C@H](Oc3cc(O)c(C(=O)CCc4ccc(O)cc4)c(O)c3)O[C@H](CO)[C@@H](O)[C@@H]2O)[C@H](O)[C@H](O)[C@H]1O,5.31% (inactive)
20,CCOC(=O)c1c(C)n(C)c2ccc(O)cc12,-6.15% (inactive) and 12.7% (inactive)
21,CCCCCCCCCCCCCCCCn1cc[n+](Cc2ccccc2)c1C,-85.6% (active)
22,CCCCOc1c(C(=O)c2c(F)cc(C)cc2F)cnc2n[nH]cc12,-88.2% (active)
23,COC(=O)NC(C(=O)N[C@@H](Cc1ccccc1)C(O)CN(Cc1ccc(-c2ccccn2)cc1)NC(=O)C(NC(=O)OC)C(C)(C)C)C(C)(C)C (stereo not given in full),-10.1% (inactive)
24,NCCCCNS(=O)(=O)c1ccc2c(Cl)cccc2c1,2.08% (inactive)
25,CC[C@H](C)[C@H](NC(=O)[C@H](Cc1ccc(O)cc1)NC(=O)[C@@H](NC(=O)[C@H](CCCN=C(N)N)NC(=O)[C@@H](N)CC(=O)O)C(C)C)C(=O)N[C@@H](Cc1cnc[nH]1)C(=O)N1CCC[C@H]1C(=O)O,8.39% (inactive)
26,C=C1/C(=C\C=C2/CCC[C@]3(C)[C@@H]([C@H](C)CC[C@@H](O)C(C)C)CC[C@@H]23)C[C@@H](O)C[C@@H]1O,3.62% (inactive)
